This note sets out measurements from PubChem BioAssay (NCI).

The structures appear in SMILES notation. Several values for one entry are separate records, joined by “and”; a condition that tells them apart may be missing. Equal entries are not always repeated. About 83,000 compounds went through this panel and 20% of them were active in at least one assay; those are over-represented in the sample as a whole.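 Plates (96-well) were seeded with cells, treated with compound at one concentration, and incubated for 48 hours before percent growth was determined.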 Unmarked numbers belong to inactive results. Activity calls are given as the source filed them. How the source made its calls: active means growth percent below 10; inactive means the rest.

The test system of the experiment is MDA-MB-468 breast. Description: NCI-60 one-dose screen, 48 h (100 = growth as untreated, 0 = no growth, -100 = all killed). To be noted: 10 µM unless noted.
For `COC(=O)c1ccc2c(c1)c1c(C)c3cnccc3c(C)c1n2C`, the growth was -38% (active). To `O=[N+]([O-])c1cc2ncccc2c2ncccc12` belongs 89%; to `COc1cc(/C=C/C(=O)N2c3ccccc3CC2C)c(OC)c2c1OCO2` (stereo not given), 86.9%. On to `CCCCCCCCCC(C)NC(=O)CCl` (stereo not given), for which the growth was 95.4%. As for `CC(C)(C)c1ccc(S(=O)(=O)N[C@H]2CC[C@H]3[C@@H]4CCc5cc(O)ccc5[C@H]4CC[C@]23C)cc1`, the figure is 57.8%; as for `CN(C)C(=N)N=C(N)N`, 80.6% and 128%; as for `CNC(=O)c1c(C)oc2cc(Oc3ncnc4cc(OC)c(OC)cc34)ccc12`, 106%. To `CC1SC(c2c(Cl)cccc2Cl)N(NC(=O)c2[nH]c3ccc(F)cc3c2-c2ccccc2)C1=O` (stereo not given) belongs 66.8%; to `Cc1ccc(NC(=O)c2ccc(CN3CCN(C)CC3)cc2)cc1Nc1nccc(-c2cccnc2)n1`, 70.9% and 73.4%. To `C=CCn1c(SCC(=O)Nc2ccc(OC)cc2)nnc1-c1ccc(Cl)cc1` belongs 81%; to `C=C1C(=O)O[C@H]2[C@H]1CC/C(COC(=O)n1ccnc1C)=C\CC[C@@]1(C)O[C@@H]21`, 76.4%. With `CC(C)NCCCNC1=C(Cl)C(=O)c2ccccc2C1=O`, the growth is 34.6%.

`Cc1nc(C)c(C)nc1C`: the growth was 106%. As for `Nc1ncnc2c1c(-c1ccc(Oc3ccccc3)cc1)nn2C[C@@H]1SSC[C@H]1O`, the figure is -0.15% (active); as for `CCOC(=O)COc1c(C)cc(SSc2cc(C)c(OCC(=O)OCC)c(C)c2)cc1C`, 109%. To `CCc1c2c(nc3ccc(OC(=O)N4CCC(N5CCCCC5)CC4)cc13)-c1cc3c(c(=O)n1C2)COC(=O)[C@]3(O)CC` belongs -31.2% (active); to `COC(=O)c1nc(-c2ccccc2)oc1S(=O)(=O)N1CCN(c2cccc(Cl)c2)CC1`, 46.6%; to `C/C(=C\c1cnc(C)s1)[C@@H]1C[C@@H]2O[C@@H]2CCC[C@H](C)[C@H](O)[C@@H](C)C(=O)C(C)(C)[C@@H](O)CC(=O)O1`, 43.4%. As for `CSc1ccc(OC(C)=O)cc1C`, the figure is 93.8%; as for `CC[C@H](CC[C@@H](C)[C@H]1CC[C@H]2[C@@H]3CC[C@@H]4CC(=O)/C(=C\c5ccncc5)C[C@]4(C)[C@H]3CC[C@]12C)C(C)C`, 105%. Turning to `CCCCCCNC(=O)Oc1ccc(/C(=C(/C)c2ccccc2)c2ccc(OCCN(C)C)cc2)cc1`, the growth is 71.5%.

With `C1C[S+]2CC[S+]1CC2`, the growth was 101%. Regarding `CCN(CC)CCCNc1c2ccc(Cl)cc2nc2ccc(OC)cc12`, the growth was -34.6% (active).

For `NS(=O)(=O)Oc1ccc(NC(=O)C2CCCCCC2)cc1`, the growth is 109%.

For `S=c1sc2ccccc2n1CN1CCCCC1`, the growth was 108%. Consider `CC(C)(C)c1cc(C(=O)N2CCC(C(=O)NCCN)CC2)cc(C(C)(C)C)c1`, for which the growth is 82.4%. To `CC(C)NCC(O)COc1ccc(CCOCC2CC2)cc1` (stereo not given) belongs 103%; to `CCOC(=O)c1sc(-c2ccc(OS(=O)(=O)c3ccc(C(C)(C)C)cc3)c(C=O)c2)nc1C`, 1.65% (active). To `CC(C)(C)c1cc(C(=O)Nc2cc3ccccc3cc2C(=O)NCCN)cc(C(C)(C)C)c1` belongs -87.6% (active); to `CCOC(=O)c1c(C)nc(C)c(C(=O)OCC)c1-c1cccnc1`, 94.8%. To `COc1cc2ncnc(Nc3ccc4c(cnn4C(=O)Nc4ccccc4)c3)c2cc1OC` belongs 52%; to `O=C(Nc1cccc(Cl)c1)Nc1nc2cc([N+](=O)[O-])ccc2o1`, 53.4%; to `COc1ccc(C=Nc2c(C(=O)Nc3cccc(Cl)c3C)sc3nc(C)c(C(=O)/C=C/c4ccc(OC)cc4)cc23)cc1`, 17.3%. For `C[C@]12CC[C@H]3[C@@H](CC=C4C[C@@H](O)CC[C@@]43C)[C@@H]1CC[C@@H]2[C@](C)(O)CCc1cccnc1`, the growth is 25.3%. Regarding `COc1ccc(/C=C(\C#N)n2nnc3ccc(Cl)cc32)cc1`, the growth is 28.9%.

For the compound `COc1cc(CSc2nc3ccc(C)cc3c(=O)n2-c2ccccc2)cc(OC)c1OC`, the growth is -8.37% (active). To `Cc1ccc(-c2cn3cc([N+](=O)[O-])ccc3n2)cc1` belongs 56.3%; to `CSc1ccc(Cl)c(C(=O)Nc2sccc2C(N)=O)c1`, -7.28% (active); to `COc1cnc2c(c1)C(=O)c1c-2n(CCCNC(C)C)c(=O)c2cc(F)ccc12`, -63.6% (active).

On to `CC(C)c1ccc(COCc2cc(CN3CCCC3)c(O)c3ncccc23)cc1`, for which the growth was -21.1% (active).
